54 compounds from ChEMBL document CHEMBL4513216, “Probing the Open Global Health Chemical Diversity Library for Multistage-Active Starting Points for Next-Generation Antimalarials” (ACS Infect Dis, 2020) can be followed below.

In all, about 69,000 compounds went through this assay and about 8,600 (12%) showed an effect of 50% or more. The sample as a whole holds a higher share of strong results than the screen did.

The experiment deals with Plasmodium berghei. The experiment is described as follows: Screen against P. berghei liver stage (PbLuc), transformed with Luciferase, at 10uM. In kind it is functional, HepG2. Conditions: tested at 10 uM.
In the case of `Cc1noc([C@@H]2C[C@@H]3CCN(c4nnc(C)s4)C[C@H]3O2)n1`, the INHIBITION was -21.1%.
With `CC(C)c1nn(C)c(N(C)C)c1CNCc1ccc(N(C)C)nc1` the figure was 13.5%; with `CN1CCN(C(=O)c2csnn2)c2ccccc21`, 23.2%.
Turning to `COc1ccc(OC)c(C(O)CN2CCC(N3CCC(C)CC3)CC2)c1` (centres undefined), the INHIBITION is recorded as 12.3%.
With `CC(C)CN1C(=O)CC[C@H]2CN(C(=O)Cn3ccccc3=O)CC[C@H]21` the figure was 45.8%.
With `Cc1nc(C)n(CC2CCCN(Cc3nnc(C4CC4)o3)C2)n1` (centres undefined) the figure was 2.05%; with `CN1C(=O)[C@@H]2CC[C@H]1CN(C(=O)c1nnc3n1CCCCC3)C2`, -89.9%; with `COc1ccc(CN(Cc2cncn2C)CC2CCCO2)c(OC)c1` (centres undefined), 50%.
With `COCCN1C(=O)C2(CCN(CC3CC3)CC2)c2ccccc21`, the INHIBITION stood at 55.7%.
Next, `CCOCc1ccc(CNc2nc(OC)ncc2Cl)cc1`: 35.4%; `CSc1ccc(NCc2csc(CS(C)(=O)=O)n2)cc1F`: 17%.
Next, `CC(NC(=O)c1cccs1)C(=O)Nc1cccnc1N1CCCCC1` (centres undefined): -36.3%; `Cc1occc1C(=O)N1CCC2(CCN(C(=O)c3cccnc3)C2)CC1`: 28.5%; `O=C(Nc1ccc2c(c1)OCCO2)N1CCCC1c1ccco1` (centres undefined): -0.87%.
Next, `CN1C(=O)CC(c2cnn(C)c2)C12CCN(C(=O)c1cscn1)CC2` (centres undefined): 61.4%; `Cc1nn2cnnc2c(C)c1CCC(=O)Nc1nnc(C2CC2)s1`: -31.1%.
Take `Cc1cnn(CC2CCCN2C(=O)c2cnc(-c3ccco3)s2)c1` (centres undefined): the INHIBITION was 15.5%.
As for `CCc1nc(C2CCCN2Cc2nccn2CC(F)(F)F)no1` (centres undefined), the INHIBITION was 28.8%.
Next, `COc1cc(CNc2cnn(CCN3CCOCC3)c2)cc(OC)c1`: 1.74%; `CC(C)NC(=O)NC[C@H]1OC[C@@H](NCc2ccncc2)[C@@H]1O`: -48.1%; `COc1ccc(Cc2noc(C3=NN(C)C(=O)CC3)n2)cc1OC`: 53.8%.
With `CC(CCN1CCCC1=O)NCc1cnc(C2CCC2)s1` (centres undefined), the INHIBITION is on record as 54.4%.
With `CS(=O)(=O)N1CC2(CCN(C(=O)c3csnn3)CC2)c2ccccc21` the figure was 13.7%; with `NCCc1c(-c2ccc(F)cc2)[nH][nH]c1=O`, 39.1%.
Regarding `O=C(NC1COC2(CCN(Cc3ccccn3)CC2)C1)c1ccccn1` (centres undefined), the INHIBITION worked out at -8.69%.
Turning to `N#Cc1cc(S(N)(=O)=O)ccc1N1CCN(c2ccccc2)CC1`, the INHIBITION is reported as -33.7%.
With `Cn1ccc(C(=O)NCC2(O)CCN(c3cnccn3)C2)n1` (centres undefined) the figure was 16.95%.
With `Cc1csc2c(C3CCN(CCOc4ccccc4F)CC3)nc(C)n12` the figure was 54%.
With `c1ccc(C2CN(c3ncnc4[nH]cnc34)CCO2)cc1` (centres undefined) the figure was -66.9%.
Consider `CCC[C@@H]1CN(Cc2ccccc2SC)C[C@H]1NC(C)=O`, for which the INHIBITION is recorded as -7.53%.
Next, `O=C(O)c1cccnc1N1CCN(Cc2ccc(F)cc2)C(CCO)C1` (centres undefined): 68.6%; `CCc1nc(CS(=O)(=O)Cc2noc(C3CC3)n2)cs1`: 34%; `c1ccc(CN2Cc3[nH]nc(COCC4CC4)c3C2)nc1`: 30.5%.
With `COc1ccccc1CC(=O)N1CCCC(CNS(C)(=O)=O)C1` (centres undefined) the figure was 4.623%; with `Cc1nc(NCC2CC2)nc2c1COCC21CCN(C)C1` (centres undefined), 31.3%; with `COCCCNC(=O)C(C)(C)N(C)C1CCCC1`, 72.1%.
With `CN1CC2(CCC(C(=O)O)CC2)Oc2ccccc2C1=O` (centres undefined) the figure was -4.35%; with `COc1cc(CNCCc2cnn(C)c2)cc2c1OCO2`, -3.75%; with `FC1(F)CCN(Cc2ccncc2)CC12CCN(c1cnccn1)C2` (centres undefined), -13.2%.
With `Cc1ncc(CN2CCN(C(=O)N(C)C)[C@@H]3CS(=O)(=O)C[C@@H]32)cn1`, the INHIBITION came out at 31.6%.
Next, `CN(Cc1cc(C(C)(C)C)n[nH]1)C(=O)CCC(=O)NC1CCCC1`: 32.1%.
Next, `Cc1cccc(OC2CCN(C(=O)NCc3cc[nH]n3)CC2)c1C`: 88.4%; `Cc1cc(C)nc(CCNc2nccc(CCC(F)(F)F)n2)n1`: 38.2%; `CCN1CCc2c(sc3c2C(=O)NC(C=Cc2ccco2)N3)C1` (centres undefined): 49.9%.
Next, `Cc1cccc(C)c1Nc1noc2c1CN(C(=O)c1cn(C)cn1)CC2`: 25.4%; `Cc1cc(C(=O)NCC2(C(N)=O)CCOCC2)nn1C(C)(C)C`: 0.705%.
`CCn1ccnc1CN1CCN(CCOc2ccccc2OC)CC1`: the INHIBITION is reported as 27.1%.
With `Cn1cc(C[C@H]2[C@@H](O)CCN2C(=O)c2ccc[nH]2)cn1` the figure was 4.27%; with `Cc1nc(CN2CCC23CCN(Cc2ccoc2)CC3)cs1`, 26.7%; with `Cc1nn(C2CCS(=O)(=O)C2)c(O)c1Cc1ccccc1` (centres undefined), 36.9%.
Next, `c1cnc(N2CCOCC3(CCCN(Cc4cccs4)C3)C2)nc1` (centres undefined): 67.2%; `CCC(CC)NCC(c1ccccn1)N1CCOCC1` (centres undefined): 65.6%.
For `Cc1cc(C)cc(NC(=O)CC2CN(Cc3ccccc3)CCO2)c1` (centres undefined), the INHIBITION is -10.9%.
Next, `COc1ccc(C(=O)N2C[C@@H](O)[C@H](NCc3ncccc3C)C2)cc1`: 31.45%.
